RXFP1 ag: RXFP1 (human) receptor agonism. Q9HBX9. Potency, µM (titrated, usually from 57.5 µM), inactives show top-dose activation, hits mostly activators. 370,000 compounds, 0.3% hits. HEK293T-RXFP1 cAMP TR-FRET, 30 min; response scale: percent of porcine relaxin response, buffer zero; also: potency is read from the fitted curve at half-maximal effect; % is scaled to controls: 0 for no effect and ±100 for the full control effect; nearly all actives have a fitted effect of over 60% in size
Target sequence (Q9HBX9 whole entry, looked up): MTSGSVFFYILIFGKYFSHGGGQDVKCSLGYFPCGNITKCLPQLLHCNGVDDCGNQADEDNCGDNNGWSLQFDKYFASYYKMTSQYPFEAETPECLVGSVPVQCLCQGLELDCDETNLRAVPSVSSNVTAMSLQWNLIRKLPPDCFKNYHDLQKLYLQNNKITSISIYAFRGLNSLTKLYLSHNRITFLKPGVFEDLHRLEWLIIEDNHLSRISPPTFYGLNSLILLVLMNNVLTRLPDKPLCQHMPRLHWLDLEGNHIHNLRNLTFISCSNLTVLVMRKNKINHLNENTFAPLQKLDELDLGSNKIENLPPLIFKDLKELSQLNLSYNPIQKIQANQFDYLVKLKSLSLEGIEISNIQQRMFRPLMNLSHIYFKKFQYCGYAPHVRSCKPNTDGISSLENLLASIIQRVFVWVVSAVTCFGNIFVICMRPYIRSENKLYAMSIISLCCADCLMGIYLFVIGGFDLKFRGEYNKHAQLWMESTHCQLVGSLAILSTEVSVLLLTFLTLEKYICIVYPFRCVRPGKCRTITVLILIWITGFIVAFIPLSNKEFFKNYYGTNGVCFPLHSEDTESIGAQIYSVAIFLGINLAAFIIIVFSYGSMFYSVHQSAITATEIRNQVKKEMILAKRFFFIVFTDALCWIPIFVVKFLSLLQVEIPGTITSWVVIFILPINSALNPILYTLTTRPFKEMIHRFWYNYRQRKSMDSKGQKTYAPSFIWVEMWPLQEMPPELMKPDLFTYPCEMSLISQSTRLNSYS
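HEK293T cells stably expressing RXFP1 were pretreated with the PDE4 inhibitor Ro 20174, exposed to compounds for 30 min at 37C, lysed, and cAMP was read by TR-FRET. Data normalized to buffer (basal) and 29 nM porcine relaxin (100%).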
RXFP1 antagonist: antagonists of human relaxin receptor RXFP1. HEK293-RXFP1, relaxin-stimulated cAMP HTRF, 30 min; active compounds read low. activity change, negative = inhibition, % at 57.5 µM. 350,000 compounds, 0.59% hits. AID 1259400;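 active = activity change of -60% or lower, but not beyond a set lower limit; inconclusive = change between -60% and -40%, or beyond the set limit; inactive = change above -40%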; also: % is scaled to controls: 0 for no effect and ±100 for the full control effect
KCNH2 3.1 block: KCNH2 3.1 (human) potassium channel inhibition; U2OS KCNH2 3.1, thallium flux FluxOr; active compounds read low; activity change, % (tested at about 1.8 µM); 340,000 compounds, 0.95% hits; AID 720553;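 active = maximum activity change below -70%; inconclusive = maximum activity change from -70% to -50%; inactive = maximum activity change above -50%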;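 also: thallium influx rate constant from kinetic fluorescence after stimulation buffer; % is scaled to controls: 0 for no effect and ±100 for the full control effect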
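Kinetic fluorescence (2 min after stimulation buffer) measures Tl+ influx through KCNH2 3.1 expressed by viral transduction in U2OS cells; the rate constant is normalized against DMSO controls serving as positive and negative references.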
GRP78 ERSR act: inducers of ER stress response in human glioma cells; U87-MG GRP78 promoter luciferase reporter, 16 h; Potency, µM, for the others: top-dose activation, actives largely listed as activators; 420,000 compounds, 0.02% hits; AID 602332; also: potency is read from the fitted curve at half-maximal effect; series mostly up to about 76 µM; % of control where 0% means no effect; nearly all actives have a fitted effect of over 35% in size
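ERSR induction read as luciferase luminescence (Bright-Glo, 10 min at room temperature) in stably transfected human U87-MG glioma cells exposed to compounds for 16 h, using GRP78 as sensor.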
PTHR1 ag: PTHR1 (human) receptor agonism; Q03431; AID 743266; Potency, µM (highest dose often 115 µM), for inactives: at the highest dose activation, actives largely listed as activators; 410,000 compounds, 0.075% hits; HEK293 GP2 PTHR1 cells, GloSensor cAMP luminescence, 1 h; also: potency is read from the fitted curve at half-maximal effect; nearly all actives have a fitted effect of over 55% in size
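HEK-293-derived GP2 cells expressing PTHR1 and a GloSensor cAMP reporter, 3,000/well, plated overnight, given luciferin plus IBMX (each 0.5 mM as added) for 1 h at 37 °C, then compound for 1 h at 37 °C. Luminescence was read after 15 min at room temperature.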
hERG WT inh: blocks the wildtype human KCNH2 potassium channel; U2OS, BacMam KCNH2, thallium flux FluxOr; active compounds read low; Q12809; 340,000 compounds, 0.37% hits; activity change, % at 1.84 µM;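 active = maximum activity change below -70%; inconclusive = maximum activity change between -70% and -50%; inactive = maximum activity change above -50%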; also: % is scaled to controls: 0 for no effect and ±100 for the full control effect
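U2OS cells transduced with wild-type KCNH2 virus are loaded with FluxOr dye for 45 min, and thallium flux is measured in kinetic reads before and after stimulation buffer. Rate constants are normalized to DMSO controls.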
* marks the source's active call; other numbers are inactive results; i = inactive; ? = inconclusive; / = no result shown; [ ] = dose if it differs, or a comment. An excerpt weighted towards active compounds, which were near 1.4% of everything screened. Unless noted, calls follow the shape of the dose curve; as a rule, active = well fitted curve in the direction sought with a large enough effect; inconclusive = small, poorly fitted or top-dose-only effect, or another doubt; inactive = no such curve, though single readings can be large; an effect the other way counts as inactive or inconclusive.

SMILES	RXFP1 ag	RXFP1 antagonist	KCNH2 3.1 block	GRP78 ERSR act	PTHR1 ag	hERG WT inh
Cc1cccc(Nc2nc(N)nc(CSc3nccn3C)n2)c1	1%	4	17	-4%	22%	5
Cc1ccc(CN2CCN(C(=O)C3CCCO3)CC2)cc1 (stereo unspecified)	1%	12	-5	-2%	-20%[57.5 µM]	-3
CCOC(=O)/C=C1\CN(Cc2ccc(OC)cc2)S(=O)(=O)c2ccccc21	-1%	/	-21	-1%	i	2
COC1=CC(=Cc2c(N)n3nc(CC(=O)N4CCCCC4)sc3nc2=O)C=C(OC)C1=O	5%	2	10	-2%	i	-70*
OCc1nc2ccccc2n1Cc1c(F)cccc1Cl	0%	-1	8	-5%	i	-6
CC(C)c1ccc(/C=C(\NC(=O)c2ccccc2)C(=O)NCCCn2ccnc2)cc1	0%	-25	-102*	0%	-2%	-19
COc1ccc(-n2nc(C(=O)NCC(=O)NCCCN3CCOCC3)c3ccccc3c2=O)cc1	16µM*	32	8	-2%	i	-12
Cc1ccc(-c2n[nH]c(=S)n2/N=C/C=C/c2ccccc2[N+](=O)[O-])cc1	2%	-29	-35	-2%	-4%[57.5 µM]	8
COc1cccc(CN(C)C(=O)c2ccccc2Sc2ccccc2C#N)c1	-1%	-15	-93*	-4%	-27%	-7
CCCCCN(CCCOC)C(=O)C(CCC(=O)O)NC(=O)c1ccc(Cl)c(Cl)c1 (stereo unspecified)	/	-27	/	/	/	/
CCCNC(=O)CN1C(=O)NC(CC)(c2ccc(F)cc2)C1=O (stereo unspecified)	0%	1	-12	-1%	-13%	5
CC(NC(=O)CCNS(=O)(=O)c1ccccc1)c1ccccc1 (stereo unspecified)	0%	7	4	-5%	-3%	-156*
COc1ccc(CCN2C(=O)c3[nH]nc(-c4ccccc4O)c3C2c2cccc(Cl)c2)cc1 (stereo unspecified)	3%	-4	-26	0%	-5%[57.5 µM]	-10
Cn1c(SCC(=O)Nc2ccccc2[N+](=O)[O-])nnc1C(F)(F)F	-1%	-7	24	-4%	i	-3
CC(C)(C)NCC(O)(c1ccc(Cl)cc1)c1ccc(Cl)cc1	-1%	?	2	-6%	-15%	-9
CCC(Sc1nc2cc3c(cc2c(=O)n1Cc1ccco1)OCO3)C(=O)Nc1cccc(OC)c1 (stereo unspecified)	4%	-19	-87*	0%	20%[57.5 µM]	?
OC(CNC1CCCc2ccccc21)COc1c(Cl)cccc1Cl (stereo unspecified)	-1%	-63*	-23	0%	i	16
COc1ccc(C2=NS(=O)(=O)N(C)C(C(=O)N3CCC(C)CC3)=C2)cc1	4%	-5	-113*	-3%	i	1
O=C(CN1C(=O)/C(=C/c2ccccc2)SC1=S)NC1CCS(=O)(=O)C1 (stereo unspecified)	-2%	-61*	8	-1%	-8%	1
CCC(C)NCCOCCOc1ccc(Cl)c2ccccc12 (stereo unspecified)	0%	-78*	-12	-4%	-16%	6
CC1CCCC(C)N1CCCNC(=O)c1ccc2nc(N3CCCCC3)sc2c1 (stereo unspecified)	0%	/	-13	-3%	i	-158*
O=C(O)CC1S/C(=N\N=C2CCCCCC2)N(c2ccccc2)C1=O (stereo unspecified)	4%	-5	15	-3%	-2%	-104*
Cc1ccc(Cn2nnnc2CN2CCC(c3nc4ccc(Cl)cc4[nH]3)CC2)cc1	1%	-4	-88*	5%	-18%	-2
Cc1ccc(S(=O)(=O)N2CCCN(C(C)c3nc4ccccc4c(=O)[nH]3)CC2)cc1 (stereo unspecified)	2%	-2	-1	-3%	i	-280*
O=[N+]([O-])/C=C/c1c(OCc2ccccc2)ccc2ccccc12	0%	/	/	/	/	/
SMILES	RXFP1 ag	RXFP1 antagonist	KCNH2 3.1 block	GRP78 ERSR act	PTHR1 ag	hERG WT inh
CCC/C=N/Nc1nc2ccccc2s1	0%	-91*	11	4%	-28%	-3
COc1ccc(N2CCN(CCNC(=O)Nc3ccc(Cl)cc3)CC2)cc1	-1%	20	-70*	-2%	-9%[57.5 µM]	12
C[C@@H]1CN([C@H](C)CO)C(=O)CCCn2nncc2CO[C@H]1CN(C)S(=O)(=O)c1cccs1	/	8	-9	1%	-23%	-6
CCC(C)Sc1cc(-c2nc3ccccn3c2NC2CCCCC2)ccc1OC (stereo unspecified)	18%	/	-149*	-5%	-49%	3
CCC(CC)NC(=O)Nc1ccccc1C	2%	-8	-2	-1%	i	-3
CC[C@H](C)NC(=O)c1ccc(Cn2c(=S)[nH]c3c([nH]c4ccc(OC)cc43)c2=O)cc1	3%	-64*	7	2%	i	3
Cc1cccc2sc(N(CCCN(C)C)C(=O)CCc3ccccc3)nc12	-1%	-85*	-43	-12%	i	-1
COC(=O)c1ccc(NC(=O)CCc2c(C)nc3c(-c4ccccc4)c(C)nn3c2C)cc1	0%	/	/	-7%	-30%	/
O=C(C1CCN(S(=O)(=O)c2cccc3nsnc23)CC1)N1CCCCC1	0%	-7	40	-1%	i	-5
COc1cccc(-c2cc(C(=O)NCc3ccco3)c3ccccc3n2)c1	-2%	-86*	-13	2%	-34%	-9
Cn1c(=O)c2[nH]c(SCCN3CCOCC3)nc2n(C)c1=S	/	-72*	33	-1%	-21%	-2
CC(=O)Nc1nc(C)c(C(C)=O)s1	19%	3	-1	-3%	-25%	1
CS(=O)(=O)N1CCC(C(=O)Nc2cccc(Cl)c2)CC1	2%	-1	-7	0%	-18%	-3
OC(c1ccc(F)c(F)c1)c1nc(-c2ccc(Cl)cc2)cs1 (stereo unspecified)	/	/	/	-2%	-3%	/
O=C(NCCN1CCOCC1)/C(=C/c1ccc(Cl)cc1)NC(=O)c1ccccc1	0%	-10	-25	-5%	i	-22
Nc1cc(=O)[nH]c(SCC(=O)N2CCCC2)n1	/	3	3	-4%	-11%	-5
